Measured values taken from PubChem BioAssay AID602410 (Johns Hopkins Ion Channel Center, 2012).
In all, about 340,000 compounds went through this assay and about 2,800 (0.82%) were called active.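 How the source made its calls: active means B-score under library mean minus 4 SD, starting fluorescence ratio at most library mean plus 5 SD; inactive means the rest.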 The entries come from a sample that favours actives as a whole.

What follows are molecules tested against Potassium channel subfamily K member 3 (Homo sapiens) (UniProt O14649) (assay: human KCNK3 channel inhibitors, primary screen, CHO cells, FluxOR thallium flux, B-score (AID 602410;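 on B-score: more negative B-score means stronger inhibition of thallium flux through KCNK3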)). Settings: FluxOR fluorescence, at 10 µM; stronger effect = lower value.
Chain of Potassium channel subfamily K member 3 (Homo sapiens) (O14649 whole entry, looked up): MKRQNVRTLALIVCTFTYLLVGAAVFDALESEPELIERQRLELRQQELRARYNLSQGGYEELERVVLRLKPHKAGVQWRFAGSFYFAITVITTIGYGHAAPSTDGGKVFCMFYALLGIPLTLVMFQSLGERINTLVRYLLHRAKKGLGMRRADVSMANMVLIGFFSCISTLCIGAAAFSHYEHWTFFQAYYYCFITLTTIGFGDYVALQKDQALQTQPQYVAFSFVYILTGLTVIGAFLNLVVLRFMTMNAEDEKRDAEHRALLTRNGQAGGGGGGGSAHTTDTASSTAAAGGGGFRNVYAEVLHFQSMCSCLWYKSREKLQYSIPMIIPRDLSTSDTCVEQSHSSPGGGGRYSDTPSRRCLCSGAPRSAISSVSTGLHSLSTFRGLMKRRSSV

SMILES | B-score
COc1ccc(Nc2ncnc3sc(-c4ccccc4)cc23)c(OC)c1 | -12 (active)
CCn1c(CSc2nncn2-c2ccc(OC)cc2)nc2cc(S(=O)(=O)N(C)C)ccc21 | inactive
C/C(=N/NC(=O)c1ccn(C)n1)c1ccncc1 | inactive
CN(C)S(=O)(=O)c1ccc(NC(=O)COC(=O)Cn2[nH]c(=O)c3ccccc3c2=O)cc1 | inactive
CC1(C)CC(N2CCN(C(c3ccccc3)c3ccccc3)CC2)=CC(=[N+]2CCCCC2)C1 | -8.86 (active)
CC(C(=O)NC1CCCC1)N(c1ccc(Oc2ccccc2)cc1)S(C)(=O)=O (stereo not drawn) | inactive
COc1ccccc1C(=O)Nc1ccccc1C(=O)Nc1ccccc1 | inactive
Cc1nc(N2CCN(c3ccccn3)CC2)c2c(C)c(C(=O)Nc3ccc(F)cc3)sc2n1 | -13 (active)
CCOc1ccc(S(=O)(=O)N(CC(=O)NCC(F)(F)F)Cc2ccco2)cc1 | inactive
O=C(NCc1ccccc1)C1=C[C@@H](c2ccc(C(F)(F)F)cc2)C[C@@H](OCc2ccc(CO)cc2)O1 | inactive
CSc1cccc(NC(=S)N(Cc2ccccc2)Cc2ccccn2)c1 | inactive
Cc1ccccc1NC(=O)CSc1nc2ccc(Nc3nc(N4CCOCC4)nc(N4CCOCC4)n3)cc2s1 | inactive
CC(C)(C)Nc1nc(-c2ccccn2)nc2ccccc12 | inactive
CCc1cc(-c2n[nH]c(=S)n2CC(C)C)cs1 | inactive
Cc1ccc(C(=O)OCC(=O)NC(=O)Cc2ccccc2)c(O)c1 | inactive
CC1COc2ccccc2N1C(=O)c1cccnc1Cl (stereo not drawn) | inactive
Fc1cc(Br)ccc1NC(=S)Nc1cccnc1 | inactive
Cc1nn(C)c(Oc2ccc(Cl)cc2)c1C=O | inactive
COc1ccccc1OCc1nnc(SCC(N)=O)n1-c1ccccc1 | inactive
COc1cccc(/C=N/Nc2ccc(S(=O)(=O)Nc3ccccc3C(=O)O)cc2[N+](=O)[O-])c1O | inactive
COc1ccc2sc(-c3ccc(N(C)C)cc3)c(C#CCO)c2c1 | inactive
CN1c2ccc(C=O)c3c(C=O)ccc(c23)N(C)C1(C)C | -11.3 (active)
N#Cc1nc(Cc2cccc3ccccc23)oc1NCc1ccc2c(c1)OCO2 | -13.5 (active)

SMILES | B-score
O=[N+]([O-])c1ccc(N/N=C2/CCCCC2c2ccccn2)c([N+](=O)[O-])c1 (stereo not drawn) | inactive
O=C(Cc1ccc(S(=O)(=O)N2CCOCC2)s1)NCCC(c1ccccc1)c1ccccc1 | inactive
COc1ccccc1N1CCN(/N=C/c2ccc(O)cc2O)CC1 | inactive
CC1(C)Cc2c(sc(NC(=O)C(=O)N3CCOCC3)c2C#N)CO1 | inactive
O=C1CCC[C@@H]2CC(N3CCCCC3)C[C@@H]3CCN1[C@H]23 (stereo partly drawn) | inactive
Cc1nc(NC(CC(C)C)C(=O)O)c2nc(C)oc2n1 (stereo not drawn) | inactive
COc1ccccc1N1CCN(/N=C\C(Br)=C\c2ccccc2)CC1 | -9.41 (active)
O=C(N/N=C/c1cccc(O)c1)c1cc2c(ccc3ccccc32)o1 | inactive
O=C1Nc2ccc(Br)cc2/C1=N/N=C/C1=C(N2CCOCC2)C(=C\c2ccccc2)/CC1 | inactive
Cc1ccc(S(=O)(=O)N(CC(O)CN2C(=O)NC(C)(C)C2=O)c2cccc([N+](=O)[O-])c2)cc1 (stereo not drawn) | inactive
Cc1cc(C)c(NC(=O)C[N+](C)(C)CC(O)COc2cccc3ccccc23)c(C)c1 (stereo not drawn) | inactive
CN(CC(=O)NCCc1ccc(S(N)(=O)=O)cc1)CC(=O)Nc1ccc(F)c(F)c1F | inactive
CCOc1ccc(N(C)Cc2cc(=O)oc3ccc(OC)cc23)cc1 | inactive
CN1CCN(CCCNC(=O)c2ccc(/C=C3\Oc4ccccc4N(Cc4ccc(Cl)cc4)C3=O)cc2)CC1 | inactive
COc1ccc2c(c1)c(=O)c(C(=O)c1ccc(Cl)cc1)cn2CC(=O)Nc1ccc(F)cc1 | inactive
O=C(NCCCN1CCOCC1)c1cc2c(s1)CCC2 | inactive
CC(C)c1ccc(OCC(O)Cn2cnc3ccccc32)cc1 (stereo not drawn) | inactive
COC(=O)c1ccc2c(=O)n(CCN3CCOCC3)c(SCC(=O)Nc3cccc(OC)c3)nc2c1 | inactive
CS(=O)(=O)c1ccc(-c2nnn(CC(=O)Nc3ccc4c(c3)OCCO4)n2)cc1 | inactive
CN(c1ccccc1)S(=O)(=O)c1cccc(NC(=O)Cc2ccc(Cl)cc2)c1 | -10.7 (active)
C#CC(C)(C)NC(=O)c1cnc(-c2ccccc2)nc1-c1ccccc1 | inactive
COc1ccc(CNC(=O)C2CCC(CNc3c(N4CCOCC4)c(=O)c3=O)CC2)cc1 (stereo not drawn) | inactive
C=CCSc1nnc(N2C(=O)C(O)=C(C(=O)c3ccco3)C2c2ccc(F)cc2)s1 (stereo not drawn) | -10.6 (active)

SMILES | B-score
Cc1c(NC(=O)CCC2CCCCC2)cc(C(=O)N2CCOCC2)cc1[N+](=O)[O-] | inactive
O=C(Oc1ccccc1C(=S)N1CCCCC1)c1cc([N+](=O)[O-])cc([N+](=O)[O-])c1 | inactive
Cc1nn(CC(=O)Nc2nc3ccccc3s2)c(C)c1[N+](=O)[O-] | -10.5 (active)
O=S(=O)(NC1CCCCC1N1CCN(c2ccccc2F)CC1)c1ccccc1 (stereo not drawn) | -9.12 (active)
Cc1ccc(C(C)C)cc1OCC(=O)Nc1ccccc1N1CCCC1 | inactive
CN(C)CCN(C(=O)C1CCCCC1)c1nc2cc3c(cc2s1)OCO3 | inactive
CCCc1cc(=O)[nH]c(SCC(=O)N2CCN(S(=O)(=O)c3ccc(C)cc3C)CC2)n1 | inactive
Cc1[nH]c(C)c(S(=O)(=O)N2CCN(c3cccc(C(F)(F)F)c3)CC2)c1C(=O)N1CCCC1 | inactive
CC(C)N(Cc1nc(-c2ccc3c(c2)OCO3)no1)CC1CCC(=O)N1 (stereo not drawn) | inactive
CC(C)(CCl)C(=O)Nc1ccc(Sc2ccc(F)cc2)cc1 | -12 (active)
O=C1c2ccccc2C(Nc2ccc3c(c2)OCCO3)N1Cc1ccco1 (stereo not drawn) | inactive
CC1CC(C)CN(c2ccc(S(=O)(=O)N3CCOCC3)cc2)C1 (stereo not drawn) | inactive
CCCCCCCC(=O)NC(Nc1ccccc1OC)C(Cl)(Cl)Cl (stereo not drawn) | inactive
O=C(c1cc(-c2cccc(O)c2)on1)N1CCc2ccccc2C1 | inactive
CCc1nc(SCC(=O)NNC(=O)c2ccc(C)cc2)c2ccccc2n1 | -8.73 (active)
CCOc1ccc2[nH]c(=O)c(CN(Cc3nnnn3Cc3ccccc3)CC3CCCO3)cc2c1 (stereo not drawn) | inactive
Cn1cc(Cl)c(C(=O)NNC(=S)Nc2cccc(Cl)c2)n1 | inactive
O=C(c1cc(-c2ccc(O)cc2)on1)N1CCOCC1 | inactive
O=C(NC1Cc2ccccc2C1)c1cc(COc2cccc(C(F)(F)F)c2)on1 | inactive
CCOC(=O)C1=C(CN2CCc3ccccc32)NC(=O)NC1c1cc(C)ccc1C (stereo not drawn) | inactive
COc1cc(C(=O)CCc2ccc3c(c2)OCO3)cc(OC)c1OC | inactive
Clc1cccc(-c2nc(NCC3CCCO3)c3ccccc3n2)c1 (stereo not drawn) | -10.2 (active)
